Screening data: PubChem BioAssay, several laboratories
Compounds with a hit are over-represented: about 10% of the library has one in this group of screens.
HCT116 bCat-KO: primary screen for growth suppressors in beta-catenin knockout HCT116 cells (colon tumor, human). viability, % at 10 µM. actives 1.5% (n = 140,000). HCT116 beta-catenin knockout viability, CellTiter-Glo, 60 h; stronger effect = lower value;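 active = viability at or under a set limit, the compound median less 4 SD, cut at about 6% in these data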;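 note: 0% = Hyamine 1622 control at 20 µM and 100% = untreated cell control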
L major viab: Leishmania major promastigote growth inhibition, primary screen; Leishmania major promastigotes, resazurin fluorescence viability; inhibition, % at 10 µM; actives 9% (n = 200,000); AID 1063, 2008; in the data active = inhibition above about 50%;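 note: promastigotes grown with compound for 44 hours at 28 °C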
INS promoter inh: inhibitors of insulin promoter-driven GFP, primary screen, imaging, TRM-6 cells (human fetal islet line), eGFP reporter, cell count; reporter expression induced with tamoxifen; inhibition, % at 2 µM; actives 0.9% (n = 130,000); AID 1273, 2008;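 active = inhibition above the mean plus 3 SD, with well images judged a real hit on visual review, cut at about 60% in these data, passing the limit was not always enough; inconclusive = inhibition over the cutoff but images rejected on review; inactive = inhibition not above the cutoff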
p97 ATPase inh: inhibitors of human p97 ATPase, primary screen, biochemical. Transitional endoplasmic reticulum ATPase (Homo sapiens), P55072. recombinant p97 ATPase, Kinase-Glo ATP luminescence, 3 h. inhibition, % at 8 µM. actives 0.42% (n = 220,000). AID 1481, 2009; in the data active = inhibition above about 15%;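 note: 0% = DMSO vehicle and 100% = wells lacking enzyme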
Target sequence (P55072 whole entry, looked up): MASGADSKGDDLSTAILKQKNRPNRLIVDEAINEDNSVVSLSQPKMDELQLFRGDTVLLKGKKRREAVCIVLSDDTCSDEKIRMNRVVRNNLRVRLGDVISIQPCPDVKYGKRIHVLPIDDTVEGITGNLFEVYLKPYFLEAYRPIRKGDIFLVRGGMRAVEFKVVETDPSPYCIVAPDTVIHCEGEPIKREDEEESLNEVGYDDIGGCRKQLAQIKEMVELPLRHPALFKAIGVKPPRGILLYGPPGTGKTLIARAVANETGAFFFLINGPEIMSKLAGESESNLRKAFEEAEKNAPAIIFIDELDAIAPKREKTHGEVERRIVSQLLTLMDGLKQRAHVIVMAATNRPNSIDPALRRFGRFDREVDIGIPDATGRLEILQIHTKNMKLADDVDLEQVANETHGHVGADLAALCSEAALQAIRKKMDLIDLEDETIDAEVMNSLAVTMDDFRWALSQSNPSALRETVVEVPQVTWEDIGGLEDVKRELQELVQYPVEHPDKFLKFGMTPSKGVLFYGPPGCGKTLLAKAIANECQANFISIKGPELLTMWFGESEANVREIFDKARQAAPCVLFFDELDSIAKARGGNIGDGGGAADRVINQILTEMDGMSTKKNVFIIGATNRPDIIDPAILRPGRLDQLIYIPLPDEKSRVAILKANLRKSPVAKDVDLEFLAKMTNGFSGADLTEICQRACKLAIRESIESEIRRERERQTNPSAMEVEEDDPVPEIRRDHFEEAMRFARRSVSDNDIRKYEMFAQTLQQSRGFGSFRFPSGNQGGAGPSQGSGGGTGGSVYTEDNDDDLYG
PTEN del growth: growth suppression of PTEN-null HCT116, primary screen, cell-based, CellTiter-Glo | viability, % at 10 µM | AID 827, 2007 | HCT116 PTEN-null viability, 60 h; stronger effect = lower value | actives 1.2% (n = 140,000);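 active = viability at or below a set limit, 4 SD under the median of all tested compounds, cut at about 3.7% in these data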;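 note: PTEN knockout HCT116 line with beta catenin targeted HCT116 as companion control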
ROMK mod: ROMK potassium channel modulators, primary screen, cell-based, thallium flux, MLSMR library. AID 1918, 2009. Tet-inducible ROMK, thallium flux fluorescence; actives lie on both sides. actives 2% (n = 130,000). ATP-sensitive inward rectifier potassium channel 1 (Homo sapiens), P48048. B-score at 10 µM;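 active = signal ratio slope over the read window, or its plate-corrected B-score, at least 3 SD from the plate mean, either direction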;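 note: B-score of the F/F0 ratio slope over 7 to 12 s after thallium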
ROMK retest: ROMK channel modulator hit retest, confirmation, cell-based, thallium flux, duplicate, resupplied hits; shares compounds with ROMK mod; fluorescence ratio; stronger effect = lower value; normalized thallium flux (F/F0 slope) at 10 µM; actives 54% (n = 3,000);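 active = Flux at 10 µM at least 3 SD below or above vehicle control mean in one or both replicates; inconclusive = no clear call, values can overlap the other calls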
Starred values were filed as active, the others as inactive; ? = inconclusive; . = not tested or not shown.

SMILES	HCT116 bCat-KO	L major viab	INS promoter inh	p97 ATPase inh	PTEN del growth	ROMK mod	ROMK retest
C/C(=N\NC(=S)Nc1c(C)cccc1C)c1ccc(O)cc1	.	.	.	7	.	.	0.078
COC(=O)c1c(N)sc(Cc2ccccc2)c1C	.	-3	.	3	.	.	.
COc1ccc2nc3c(cc2c1)c(NC(=O)c1cccs1)nn3CC(C)C	14	84*	-25	2	7	.	0.072
CCOC(=O)CSC1=NC(=O)/C(=C/c2ccc(Br)cc2)S1	.	-10	36	8	.	-0.72	0.061*
Cc1ccc(NC(=O)Nc2ccc3c(c2)C(=O)OC3)cc1Cl	.	.	.	-2	.	-1.2	.
CC(=O)NC(Nc1c(C)n(C)n(-c2ccccc2)c1=O)C(Cl)(Cl)Cl (centres undefined)	.	0	.	1	.	.	.
CC(C)CNC(=S)NC1CC2CCCC(C1)N2C1CCCCC1 (centres undefined)	.	52*	-27	0	.	-3.3	0.054*
Brc1ccc(C2Nc3cccc4cccc(c34)N2)s1	90	2	-28	-4	83	0.024	.
Cn1c(=O)n(CCOc2ccc([N+](=O)[O-])cc2)c2ccccc21	.	.	.	2	.	.	.
COC(=O)C1=C(N)OC2=C(C(=O)CC(C)(C)C2)C1c1cccnc1 (centres undefined)	99	50*	21	-6	109	4*	0.072
CCOC(=O)C1=C(C)NC(C)=C(C(=O)OC)C1c1cccc([N+](=O)[O-])c1 (centres undefined)	87	14	33	2	87	.	.
Cc1nc(-c2ccc(Br)cc2)ccc1C(=O)O	95	-9	17	3	99	.	.
CS(=O)(=O)c1nc(-c2ccco2)cc(C(F)(F)F)n1	96	42	-3	-2	106	-3.6*	0.057*
COc1ccc(Cn2ccnc2)cc1[N+](=O)[O-]	96	-1	37	5	91	0.3	.
COc1ccc(CN2CCN(CC(O)Cn3c4ccccc4c4ccccc43)CC2)cc1 (centres undefined)	16	99*	11	2	14	-3.6*	0.06*
Cc1ccc(C)c(C(=O)COc2ncnc3ccccc23)c1	.	-5	-18	-4	.	-0.19	.
CN1/C(=C\C=N\NC(=O)c2cccnc2)C(C)(C)c2ccccc21	.	29	-29	0	.	-0.64	.
COc1ccc2c(=O)c3c(=O)n(Cc4ccco4)c(-c4ccco4)nc3oc2c1	96	43	10	4	99	0.0099	.
COc1cccc(-n2c(SCC(N)=O)nc3c([nH]c4ccccc43)c2=O)c1	17	-6	-252	4	20	-0.42	.
Cc1cc(NC(=O)c2noc3c2CCc2ccccc2-3)n(-c2ccccc2)n1	100	-3	.	-3	95	.	0.083
CCn1c(SCc2nc(-c3cccs3)no2)nnc1-c1c[nH]c2ccccc12	83	72*	-29	8	87	.	0.057*
CN(C(=S)Nc1ccc(F)cc1)C1(c2ccccc2Cl)CCCCC1=O (centres undefined)	92	28	-94	0	79	.	0.08
COc1ccc(C2C(C#N)=C(N)Oc3c2ccc2cccnc32)cc1OC (centres undefined)	.	5	-190	4	.	6.7*	0.077
CCOC(=O)c1nn(-c2ccc(C)cc2)c(=O)c2c(N)scc12	93	11	25	-1	91	.	0.08
Cn1c(=O)c([N+](=O)[O-])c(Cl)c2ccccc21	.	-5	.	5	.	-5.1*	0.049*
SMILES	HCT116 bCat-KO	L major viab	INS promoter inh	p97 ATPase inh	PTEN del growth	ROMK mod	ROMK retest
O=C(NCc1cccs1)C(Cc1ccccc1)NS(=O)(=O)c1cccs1 (centres undefined)	93	14	-49	4	100	-0.023	.
Cc1c(NS(=O)(=O)c2ccc(NCCN3CCOCC3)c([N+](=O)[O-])c2)c(=O)n(-c2ccccc2)n1C	.	3	.	3	.	-0.81	.
COCCCNC(=S)NC1CC2CCC(C1)N2Cc1ccccc1 (centres undefined)	.	24	.	-1	.	0.84	.
COc1ccc(OC)c(NC(=O)c2cccc(S(=O)(=O)N(Cc3ccccc3)c3ccccc3OC)c2)c1	84	96*	-27	-10	78	.	0.078
Cc1ccc(CSc2nnc(-c3ccncc3)n2CC2CCCO2)cc1 (centres undefined)	91	-7	-34	3	80	.	.
CCNC(=S)N1N=C2c3ccccc3CCC2C1c1ccc(F)cc1 (centres undefined)	.	.	.	-2	.	.	.
Fc1ccccc1SCc1nnc(-c2ccccc2Br)o1	.	6	.	0	.	-1.1	.
COc1ccc(-c2noc(CSc3nnc(-c4ccncc4)n3-c3ccc(F)cc3)n2)cc1OC	72	72*	16	1	75	.	0.082
O=C(NCc1cccnc1)/C(=C/c1ccc(-c2ccc(Cl)cc2)o1)S(=O)(=O)c1ccccc1	1.7*	101*	-22	5	1.3*	.	0.055*
CC1CCc2cc(F)ccc2N1C(=O)CCl (centres undefined)	.	75*	-7	1	.	-4.3*	0.048*
COc1ccccc1/C=C/C=N/NC(=O)CC1C(=O)NN=C1C (centres undefined)	.	.	.	6	.	-11*	0.077
COc1ccc(/C=N/NC(=O)c2cccnc2)cc1COc1ccc(NC(C)=O)cc1	.	.	.	-2	.	3.9*	?
CCOC(=O)N1CCN(Cc2ccc(O)c3ncccc23)CC1	.	0	.	0	.	-0.8	.
O=C(Nc1ccc(Cl)cc1)NN1CC(=O)N(c2cccc(C(F)(F)F)c2)CC1=O	.	.	.	-1	.	-0.71	.
CC1CN(C2=Nc3cccc4cccc2c34)CC(C)O1 (centres undefined)	.	24	.	2	.	-1.8*	0.063*
CC(C)Oc1ccccc1C1CC(=O)Nc2c1c(=O)n(C)c(=O)n2C (centres undefined)	94	3	.	-7	108	.	.
COc1ccc(N(CC(=O)Nc2cc(C)ccc2C)S(=O)(=O)c2ccccc2[N+](=O)[O-])c(OC)c1	.	35	.	3	.	-0.17	.
CCOC(=O)c1c(C)oc2c1c(C=NCc1ccccn1)c(O)c1ccccc12	18	98*	.	7	5	.	0.064*
CC(C)n1c(O)c(N=NC(=O)C2COc3ccccc3O2)c2ccccc21 (centres undefined)	.	10	.	2	.	0.89	.
COc1nccnc1NS(=O)(=O)c1ccc(N=Cc2c(C)[nH]n(-c3ccc(C)c(C)c3)c2=O)cc1	57	-4	0	-42	61	2.3*	0.086
CCOc1ccccc1C(=O)N1CCN(c2ccc(C(F)(F)F)cn2)CC1	.	0	38	-5	.	0.13	.
CCOC(=O)/C(=C/Nc1ccc(F)cc1)[N+](=O)[O-]	.	.	.	6	.	0.049	.
O=C(CCl)c1ccc2c(c1)CCN2C(=O)C1CC1	.	100*	.	2	.	-2.8*	0.064*
CCOc1ccc(S(=O)(=O)Nc2nc3ccccc3nc2Nc2ccc(N3CCOCC3)cc2)cc1	87	8	.	0	79	.	.
O=C(Cn1c2ccccc2c2nc3n(c(=O)c21)CCS3)Nc1ccccc1C(F)(F)F	.	3	7	-2	.	-3.2*	0.069*
